Rows were chosen to be rich in hits. Some 0.86% of all compounds tested hit in one or more screens of this group.
HIV TAR-Tat – HIV-1 TAR-Tat binding disruption | 100,000 compounds, 0.6% hits | z-score (test concentration not listed) | HIV-1 TAR RNA, Tat peptide displacement FRET; hits give high values; active means z-score of 3 or more in at least 2 runs
CDC25B CDK2 inh – human CDC25B-CDK2/CyclinA binding inhibition; z-score (no concentration beside the values); HTRF CDC25B-CDK2/CyclinA binding, anti-His/anti-Flag; hits give high values; AID 1259370; 94,000 compounds, 0.72% hits; P30305+P24941; in the data active means z-score above about 3.2
* = called active by the depositor.

For O=c1cc(-c2ccccc2)oc2cc(O)c(O)cc12 the results were HIV TAR-Tat 29*.
Screening CCOCCCNc1cc(Br)c2noc3c2c1C(=O)c1ccccc1-3 returned HIV TAR-Tat -5.6 and CDC25B CDK2 inh -2.3.
For Cc1c(C(=O)O)sc2ncnc(NCCc3ccco3)c12 the results were HIV TAR-Tat 0.32.
`COCCn1c(C)cc(C(=O)C(=O)Nc2nnc(-c3ccco3)s2)c1C` gave HIV TAR-Tat 31* and CDC25B CDK2 inh -1.6.
Cc1nn(CCCC(=O)N2CCc3ccccc3C2)c(=O)c2c1sc1ccccc12 was read as HIV TAR-Tat 3.8 and CDC25B CDK2 inh -1.8.
Screening CCS(=O)(=O)N1CCCc2ccc(NS(=O)(=O)c3cc(F)ccc3F)cc21 returned HIV TAR-Tat -0.35.
Screening CC1(C)CC(=O)c2c(-c3ccc(Br)cc3)n[nH]c2C1 returned CDC25B CDK2 inh 0.54.
`Clc1ccc(-c2nnc(-c3ccccc3)o2)cc1` gave HIV TAR-Tat -1.1 and CDC25B CDK2 inh -2.7.
Screening CC1=C(C(=O)OCC2CCCO2)C(c2ccccc2C)C2=C(CC(C)(C)CC2=O)N1 (stereo not drawn) returned HIV TAR-Tat 5* and CDC25B CDK2 inh -5.5.
COc1cc(-c2nc3cc(C)ccc3o2)cc(OC)c1OC was read as CDC25B CDK2 inh -0.29.
`O=C(Nc1cccc(O)c1)c1cccc(-n2cnnc2)n1` gave HIV TAR-Tat 0.96.
O=C(Nc1ccc2c(c1)OCO2)C1CCN(c2ncnc3c2nc2n3CCCCC2)CC1 was read as HIV TAR-Tat 0.08.
For Cc1cc2c3c(C)n(C4CCCCC4)c(C)c3c(C)nn2c1 the results were CDC25B CDK2 inh 0.79.
Cc1[nH]c(=O)[nH]c(=O)c1S(=O)(=O)Nc1ccc(-c2ccno2)cc1 was read as HIV TAR-Tat 1.
Screening O=C1c2ccncc2C(=O)N1Cc1ccccc1Cl returned HIV TAR-Tat 1.1.
Screening N#Cc1c(NC(=O)CSc2ncnc3sc4c(c23)CCC4)sc2c1CCC2 returned CDC25B CDK2 inh -0.47.
CCOc1ccc(C2CC(=O)N3CN(C)CSC3=C2C#N)cc1OC (stereo not drawn) was read as HIV TAR-Tat -0.1 and CDC25B CDK2 inh 3.6*.
O=c1[nH]c2ccc(NS(=O)(=O)c3ccc4c(c3)CCCC4)cc2[nH]1 was read as HIV TAR-Tat 0.65 and CDC25B CDK2 inh -0.3.
Screening N#Cc1c(NC(=O)c2cc3ncc(Br)cn3n2)sc2c1CCCC2 returned HIV TAR-Tat 7.3* and CDC25B CDK2 inh 0.64.
`COc1ccc(NC(=O)NCc2nnnn2-c2ccccc2)cc1OC` gave HIV TAR-Tat 1.5.
For CCCCN1C(=O)C(O)(CC(=O)c2ccccc2)c2ccccc21 (stereo not drawn) the results were HIV TAR-Tat -1.6 and CDC25B CDK2 inh 12*.
Oc1ccc(-c2csc(Nc3ncccn3)n2)cc1O was read as CDC25B CDK2 inh -6.2.
For CCCCn1c(=O)c2c(nc3n2CCN3c2ccc(C)cc2)n(C)c1=O the results were HIV TAR-Tat 1.
`Cc1ccc2c(=O)c(C(=O)c3ccccc3Cl)coc2c1` gave HIV TAR-Tat -0.31 and CDC25B CDK2 inh -1.5.
Screening Cc1ccnc(Nc2nc(-c3ccc(O)c(O)c3)cs2)c1 returned HIV TAR-Tat 10* and CDC25B CDK2 inh -1.2.
`CC1=C(C#N)C(=O)NC(=O)/C1=C\c1ccc(-c2ccccc2)o1` gave CDC25B CDK2 inh -5.6.
`Cc1cc(C)c(S(=O)(=O)Nc2ccc[nH]c2=O)c(C)c1` gave HIV TAR-Tat -1.9 and CDC25B CDK2 inh 9.4*.
Screening Cc1cc(Nc2ccc(N3CCN(C)CC3)cc2)nc(C)n1 returned HIV TAR-Tat -1.6 and CDC25B CDK2 inh 11*.
O=C(Nc1sc2c(c1C(=O)NCc1ccco1)CCCC2)c1csnn1 was read as HIV TAR-Tat 0.46 and CDC25B CDK2 inh 0.49.
For N#CC1=C2SCN(Cc3ccccc3)CN2C(=O)CC1c1ccc2c(c1)OCO2 (stereo not drawn) the results were HIV TAR-Tat 0.95 and CDC25B CDK2 inh 4*.
For CCN1CCN(c2ncnc3c2cnn3-c2cccc(Cl)c2)CC1 the results were HIV TAR-Tat 1.1.
Cc1c(C(=O)N2CCN(c3ccccc3)CC2)sc2ncnc(N3CCN(c4ccccn4)CC3)c12 was read as HIV TAR-Tat 1.2 and CDC25B CDK2 inh -1.7.
`CNC(=O)c1cc(Cl)c(NC(=O)C2=C(C)OCCS2)cc1OC` gave HIV TAR-Tat 0.31.
`CCOC(=O)c1ccc2c(c1)[C@@H]1C=CC[C@@H]1[C@H](c1ccc(C(=O)OC)cc1)N2` gave HIV TAR-Tat 0.76 and CDC25B CDK2 inh 0.35.
Cc1cc2oc(C(=O)Nc3sc4c(c3C(=O)NCc3ccco3)CCC4)cc(=O)c2cc1C was read as HIV TAR-Tat 12* and CDC25B CDK2 inh 6.6*.
For COc1ccc(-c2cc(-c3cccnc3)c(C#N)c(N)n2)cc1 the results were HIV TAR-Tat 3.2* and CDC25B CDK2 inh -0.24.
O=C(CCc1nnc2ccc(N3CCCC3)nn12)Nc1ccc(F)cc1 was read as HIV TAR-Tat -0.37.
`O=C1NC(c2cccnc2)c2c1n[nH]c2-c1ccco1` (stereo not drawn) gave HIV TAR-Tat -5.5 and CDC25B CDK2 inh 8.9*.
CN(Cc1ccccc1)c1nnc(NC(=O)NCc2ccccc2)s1 was read as HIV TAR-Tat 8* and CDC25B CDK2 inh -1.3.
`COc1ccc(C2CC(=O)Nc3nc(SCc4ccccc4)[nH]c(=O)c32)cc1Br` (stereo not drawn) gave HIV TAR-Tat 0.73 and CDC25B CDK2 inh -0.72.
For Cc1cccc(Nc2ncnc3c2cnn3C)n1 the results were HIV TAR-Tat 1.4.
`O=[N+]([O-])c1ccc(/C=C/C2Oc3ccccc3C3CC(c4cccs4)=NN23)o1` (stereo not drawn) gave HIV TAR-Tat 13* and CDC25B CDK2 inh 1.5.
`O=C(Nc1ccc(-n2nncc2-c2ccco2)cc1)c1cnc2n(c1=O)CCS2` gave HIV TAR-Tat 7.3*.
For COc1cc(OC)cc(C(=O)Nc2sc3c(c2C(N)=O)CCCC3)c1 the results were CDC25B CDK2 inh -0.63.
`CCOC(=O)Cn1c(C2CC(=O)N(C(C)C)C2)nc2ccccc21` (stereo not drawn) gave HIV TAR-Tat -1 and CDC25B CDK2 inh -1.7.
Screening O=C(C1CCN(S(=O)(=O)c2cccc3nsnc23)CC1)N1CCC(N2CCCCC2)CC1 returned CDC25B CDK2 inh -0.48.
Cc1cc(Nc2ccc(Br)cc2)n2nc(-c3ccccc3)nc2n1 was read as HIV TAR-Tat 1.1 and CDC25B CDK2 inh -0.86.
For CCSc1nc(NCCN2CCOCC2)c2c3c(sc2n1)COC(C)(CC)C3 (stereo not drawn) the results were HIV TAR-Tat -0.16 and CDC25B CDK2 inh -0.73.
`O=C1CCSc2ccc(S(=O)(=O)NCc3ccccc3)cc2N1` gave HIV TAR-Tat -0.04.
